HCV inh – qHTS Assay for Inhibitors of Hepatitis C Virus (HCV) | Huh7.5.1 HCVcc-Cre infection, luciferase reporter, 44 h | Potency, µM (top dose mostly 41.8 µM), actives largely listed as inhibitors | 3.4% of 340,000 active
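Whole-lifecycle infectious HCVcc-Cre system; cells 1,000/well, compound then virus (~0.5 moi) added 4 h after plating, 44 h culture. Luciferase read 15 sec following 15 min substrate incubation, room temp.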
SARS PLP yeast – qHTS of Yeast-based Assay for SARS-CoV PLP; S. cerevisiae expressing SARS-CoV PLpro, growth rescue; Potency, µM (highest dose often 32.9 µM), usual class: activators; 0.19% of 330,000 active; AID 485353, 2010; calls by dose curve; further: nearly all actives have a fitted effect of over 55% in size
HCMV antiviral – qHTS Assay for inhibitors of the human cytomegalovirus (HCMV). 4.5% of 410,000 active. activity change, negative = inhibition, % at 57.5 µM. HFF cells, HCMV-luciferase reporter, 72 h; hits give low values; in the data active means activity change below about -60%; inconclusive means no clear call, values can overlap the other calls; inactive means above about -39%
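Screen run at 2 compound doses on HFFs infected with reporter HCMV, MOI 1 PFU/cell. Luciferase activity from cell lysates at 72 h post infection gave inhibition relative to buffer-only and Salinomycin wells.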
Pf growth 96h – Primary qHTS for delayed death inhibitors of the malarial parasite plastid, 96 hour incubation. 6.9% of 320,000 active. Potency, µM (highest dose often 28.7 µM), most hits filed as inhibitors. P. falciparum luciferase reporter growth, 96 h
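Erythrocytes infected with luciferase-expressing P. falciparum were dispensed at 2% hematocrit and 0.05% parasitemia (final), then incubated with compounds 96 hours at 37 C in 5% CO2. Luminescence after detection reagent addition reported growth.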
Pf growth 48h – Primary qHTS for delayed death inhibitors of the malarial parasite plastid, 48 hour incubation | Potency, µM (highest dose often 28.7 µM), hits mostly inhibitors | 5.9% of 310,000 active | P. falciparum luciferase growth in erythrocytes, 48 h
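Erythrocytes infected with P. falciparum carrying an integrated firefly luciferase reporter (2% hematocrit, 0.1% parasitemia final) were exposed to compounds in RPMI 1640 with 0.5% Albumax at 37 C, 5% CO2. Growth inhibition was scored as reduced luminescence.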
Sm TGR block – qHTS Assay for the Inhibitors of Schistosoma Mansoni Peroxiredoxins; Potency, µM (doses to about 114 µM), usual class: inhibitors; Schistosoma mansoni thioredoxin glutathione reductase (TGR), Q962Y6; 3% of 360,000 active; purified TGR, DTNB reduction, TNB absorbance 405 nm; further: nearly all actives have a fitted effect of over 60% in size
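First, TGR (20 nM dispensed) and NADPH were mixed with compound. Second, a 15 min room-temperature incubation followed. Third, further NADPH and then DTNB were added to start the reaction. Finally, TNB absorbance was monitored kinetically.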
A number is an active result; i = inactive; ? = inconclusive; nt = no result shown; [ ] = dose if it differs, or a comment. Only some compounds are listed: those with a hit (about 15% of all), similar ones and a draw of the others. Unless noted, the call rests on the fitted dose curve; in most records, active means well fitted curve in the direction sought with a large enough effect; inconclusive means small, poorly fitted or top-dose-only effect, or another doubt; inactive means no such curve, though single readings can be large; an effect the other way counts as inactive or inconclusive.

SMILES	HCV inh	SARS PLP yeast	HCMV antiviral	Pf growth 96h	Pf growth 48h	Sm TGR block
O=C(Cn1ncc2c([nH]c3ccccc32)c1=O)N1CCN(c2ccccn2)CC1	i	i	i	1.3µM	i	i
CSc1c(CC(=O)Nc2ccc(F)cc2)n(Cc2ccccc2)c2ccccc12	i	i	-62	13µM	7.4µM	i
CCC(=O)N1CCc2cc(Br)cc(S(=O)(=O)N(CC)Cc3ccccc3)c21	nt	nt	i	nt	nt	i
CCOC(=O)Cn1c(CCC(=O)O)ccc1-c1ccc(F)cc1	i	i	?	?	i	i
COc1ccc(-c2cccc(NS(=O)(=O)c3ccc(C)s3)c2)nn1	nt	nt	i	nt	nt	i
Cc1nc2ccccc2c(=O)n1-c1ccccn1	i	i	i	i	i	i
CC1CN=C(c2ccc(Cl)cc2)c2c3ccc(C(F)(F)F)cc3[n+]([O-])n21 (configuration not stated)	nt	nt	i	nt	nt	nt
N#Cc1ccc2c(c1)C[C@]1(c3ccsc3)Oc3c(c(=O)oc4ccc(F)cc34)C2O1	nt	i[6.58 µM]	nt	i[5.75 µM]	1.51µM	?
Cc1ccc(-n2c(=O)c3ccc(C(=O)NCc4ccccc4Cl)cc3n(CC(=O)Nc3cccc(F)c3)c2=O)cc1	nt	nt	i	nt	nt	i
COc1ccc(NC(=O)C2CCCN2C(=O)OCc2ccccc2)cc1 (configuration not stated)	i	i	i	i	i	i
Cc1ccc(OCc2nc(-c3ccc(C(=O)NCCc4ccc(S(N)(=O)=O)cc4)cc3)oc2C)cc1	nt	nt	i	nt	nt	i
CC(C)(C)c1ccc(C(=O)c2c[nH]c(C(=O)NCCc3ccccn3)c2)cc1	i	i	i	?	10µM	i
O=C(O)CCc1ccc(-c2ccc(Br)cc2)n1NC(=O)c1ccc([N+](=O)[O-])cc1	i	i	?	i	i	44.7µM
O=c1[nH]c(C2CCN(S(=O)(=O)/C=C/c3ccccc3)CC2)nc2c1nnn2Cc1ccc(F)cc1	i	i	i	?	1.85µM	i
COc1ccc(CNC(=O)COC(=O)c2ccc(Br)o2)cc1	i	i[6.58 µM]	i	i	i	i
N#CC(c1cccc(C(F)(F)F)c1)(c1ncc(C(F)(F)F)cc1Cl)N1CCOCC1 (configuration not stated)	i	i	-64	?	?	i
CCCS(=O)(=O)NC(=O)C1(C)CCCN(C(=O)c2cc(C)n(C(C)(C)C)n2)C1 (configuration not stated)	nt	nt	-64.5	nt	nt	nt
CCCS(=O)(=O)Nc1cc(-c2cn3ccc(C)cc3n2)ccc1C	nt	nt	i	nt	nt	i
COc1ccc(OC)c(NC2=C(c3ccccc3)C(=O)c3ccccc32)c1	nt	nt	-63	nt	nt	35µM
COC(=O)C1=C(C)NC2=C(C(=O)CC(c3cccs3)C2)C1c1ccsc1 (configuration not stated)	i	i	i	i	i	i
CN1CCN(C(=O)c2ccc(CSc3ccc(Cl)cc3)cc2)CC1	?	i	i	i	i	i
O=[N+]([O-])c1ccc(C2Oc3ccccc3C3CC(c4ccccc4)=NN32)s1 (configuration not stated)	?	i	nt	?	i	39.8µM
CC(=O)Nc1cccc(-c2csc(Nc3ccc(Cl)cn3)n2)c1	11.2µM	i	i	i	i	nt
CN(CC(=O)Nc1cccc(S(=O)(=O)N2CCCCC2)c1)Cc1ccc(F)cc1	?	i	i	9.3µM	13µM	i
Cc1ccc(-c2nnn(CC(=O)N(CC3CCCO3)C(C(=O)NC(C)(C)C)c3ccc(F)cc3)n2)o1 (configuration not stated)	i	i	i	11.7µM	10.4µM	i
SMILES	HCV inh	SARS PLP yeast	HCMV antiviral	Pf growth 96h	Pf growth 48h	Sm TGR block
Cc1ccc(C(=O)N2CCN(c3nc4ccccc4n3C)CC2)cc1	i	i	-62	i	?	i
CC(C)c1ccc(NC(=O)N[C@H]2CC[C@@]34CCCN3C(=O)CCC[C@H]4C2Cc2ccccc2)cc1 (some centres not stated)	nt	nt	i	nt	nt	nt
CC(C)N(C(=NCc1ccccc1)NC(=O)c1ccccc1)C(C)C	i	i	-89	i	?	i
O=C(Nc1c(-c2ccc3c(c2)OCO3)[nH][nH]c1=O)c1cccc(C(F)(F)F)c1	nt	nt	i	nt	nt	nt
CC(O)CNc1nc2c(c(=O)n(C)c(=O)n2C)n1Cc1cccc(Br)c1 (configuration not stated)	11.2µM	i	i	i	i	i
Cc1cc(O)c(C(=O)c2cnc3c(c2)COc2ccccc2-3)cc1Cl	nt	nt	i	nt	nt	i
CCN(CC)CCNC(=O)c1ccc(NC(=O)c2cn(-c3ccc(F)cc3)nc2-c2cccc(OC)c2)cc1	?	i	-66	1µM	1.9µM	i
COc1ccccc1N=Nc1ccc(O)c2ncccc12	2.2µM	i	-73	i	2.9µM	i
O=C(NCCCO)NC12CC3CC(CC(C3)C1)C2	i	i	i	?	nt	i
COc1cccc(CNCCc2c[nH]c3ccccc23)c1OCc1ccc(F)cc1	?	i	i	nt	?	i
COc1ccc(CNC(=O)COC(=O)CC2CC3CCC2C3)cc1OC (configuration not stated)	i	i	i	i	i	i
CCOc1ccc(N(C)S(=O)(=O)c2ccc3[nH]cc(C(=O)NCC4CCCO4)c(=O)c3c2)cc1 (configuration not stated)	i	i	i	?	13µM	i
Cn1nc(-c2ccccc2)c(C#N)c1Sc1cccc(Cl)c1	i	i	i	10µM	?	i
O=C(CCn1c(=O)c2ccccc2n(Cc2cccc(F)c2)c1=O)NCc1ccc2c(c1)OCO2	nt	nt	i	nt	nt	i
Cc1ccc(NC(=O)C(Cc2ccccc2)n2cccc2)cc1C (configuration not stated)	nt	nt	?	nt	nt	i
CC[C@H]1O[C@H](C)CC2=C1C(=O)OC(C)(C)O2	nt	nt	i	nt	nt	nt
CCc1noc(C)c1C(=O)Nc1nc(-c2cc(C)ccc2C)c(C)s1	i	i	i	10µM	?	i
O=C(COc1ccccc1)Nc1ccc(N2CCN(C(=O)c3ccco3)CC2)cc1	i	i	i	?	?	i
Cc1ccc2c(c1)C(c1ccc(F)cc1)N(C(=O)COc1ccc(Cl)cc1Cl)CC(=O)N2 (configuration not stated)	nt	nt	-60.2	nt	nt	i
CN(CC(=O)Nc1ccc(Cl)c(Cl)c1)C1CCCCC1	i	i	i	i	i	i
O=C(C[n+]1ccncc1)c1ccccc1	i	?	i	?	i	35µM
O=C(OCc1c(F)cccc1Cl)c1cnc(Cl)c(Cl)c1	10µM	i	i	i	i	i
Cc1ccc2nc(Cl)c(/C=N/n3c(C)nnc3C)cc2c1	i	i	i	i	i	i
O=C(c1cn(-c2ccccc2)nc1-c1cccs1)N1CCOCC1	i	i	i	i	i	i
CCCc1nc2ccccc2c(=O)n1/N=C/c1ccccc1O	?	i	?	nt	12µM	i
CC1=C/C(=N\NC(=S)Nc2cccnc2)CC(C)(C)C1	i	i	-72	2.9µM	?	i

Compound activity from PubChem.
